Laboratory results taken from the supplement of paper PMC6518042.
Values without a mark were called inactive.

system: Pectobacterium parmentieri SCC3193; assay: DuctApe activity index (growth/respiration on compound as sole nutrient source, blank-subtracted) (activity index (0-3)); higher = stronger utilization of the compound, active = 3 or more; conditions: nutrient role (plate category): nitrogen
Description: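 Biolog Phenotype Microarray plates PM1, PM2A (carbon), PM3 (nitrogen) and PM4 (phosphorus/sulfur) inoculated with P. parmentieri SCC3193 in M9-C minimal salts medium with Biolog dye A, and read in the OmniLog for 46 h. Each well was tested in triplicate and the experiment was run twice. DuctApe computed a blank-subtracted activity index (AV, 0-3) from the mean curves; growth is positive at AV >= 3 and negative at AV <= 2.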

Compared with `N[C@@H]1C(O)O[C@H](CO)[C@@H](O)[C@@H]1O` (stereo partly drawn) [D-Mannosamine], `NCC(=O)N[C@@H](CCC(N)=O)C(=O)O` is lower in DuctApe activity index: 2 for the first, 1 for the second.

Compound `C[C@H](N)C(=O)N[C@@H](CCC(N)=O)C(=O)O` has a DuctApe activity index of 1.

same assay, conditions: nutrient role (plate category): phosphate & sulphur

`O=c1ccn(C2OC(COP(=O)(O)O)C(O)C2O)c(=O)[nH]1` (configuration not stated) [Uridine 5`-Monophosphate] and `N[C@@H]1[C@@H](O)[C@H](O)[C@@H](COP(=O)(O)O)O[C@@H]1O` [D-Glucosamine-6-Phosphate] are the same in DuctApe activity index: 2 for the first, 2 for the second.

Compared with `C[N+](C)(C)CCOP(=O)(O)O` [Phosphoryl Choline], `O=C(O)C(CO)OP(=O)(O)O` [D-2-Phospho-Glyceric acid] is higher in DuctApe activity index: 1 for the first, 2 for the second.

First: O=P(O)(O)OC[C@H]1OC(O)C[C@@H](O)[C@@H]1O (stereo partly drawn) [2-Deoxy-D-Glucose 6-Phosphate]
Second: O=P(O)(O)O[C@H]1O[C@H](CO)[C@@H](O)[C@H](O)[C@@H]1O [D-Mannose-1-Phosphate]
The DuctApe activity index of the first is lower: 1 for the first, 2 for the second.

First: N[C@@H](CS(=O)(=O)O)C(=O)O [L-Cysteic acid]
Second: N[C@@H](CS(=O)O)C(=O)O [L-Cysteine Sulfinic acid]
The DuctApe activity index of the first is higher: 1 for the first, 0 for the second.

`N[C@@H](CSCSC[C@H](N)C(=O)O)C(=O)O` [L-Djenkolic acid] gave a DuctApe activity index of 1.
